{"source": "PubChem BioAssay (NCI)", "note": "About 83,000 compounds went through this panel and 20% of them were active in at least one assay; those are over-represented in the sample as a whole.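 How to read the values: 0–100, growth inhibition (40 = 60% inhibited); 0, no net growth; -100 to 0, cell death (-40 = 40% of starting cells died; -100 = all dead).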 The source made the active and inactive calls. Rule for the calls: active = growth percent below 10; inactive = the rest.", "data": [{"test_system": "RXF 393 renal", "assay": "NCI-60 one-dose screen, 48 h (100 = growth as untreated, 0 = no growth, -100 = all killed)", "conditions": "10 µM", "values": [{"compound": "CN1CCN(c2ccc(C(=O)/C=C/c3ccc(C#N)cc3)cc2)CC1", "growth": "63.9% (inactive)"}, {"compound": "CC(C)(C)Nc1nc2cc(Cl)c(Cl)cc2nc1S(C)(=O)=O", "growth": "6.24% (active)"}, {"compound": "COc1cc(/C=C/C(=O)c2cc(OC)c(OC)c(OC)c2)ccc1Oc1nc(Nc2ccc(F)cc2)nc(N(C)C)n1", "growth": "-74.9% (active)"}, {"compound": "C=C1CCC2C3(C)COC(c4cc(F)cc(F)c4)OC3CCC2(C)C1C/C=C1/C(=O)OCC1O", "note": "(centres undefined)", "growth": "-73.7% (active)"}, {"compound": "Cc1cc(C(F)(F)F)ccc1C(=O)Nc1sc2c(c1C#N)CCC(=O)C2", "growth": "-64.9% (active)"}, {"compound": "N#Cc1c(Cl)nc(SCc2ccc(F)cc2)nc1-c1ccc(F)cc1", "growth": "89.7% (inactive)"}]}, {"test_system": "SF-268 CNS", "assay": "NCI-60 one-dose screen, 48 h (100 = growth as untreated, 0 = no growth, -100 = all killed)", "conditions": "10 µM", "values": [{"compound": "COc1ccc(N2N=C(c3ccc4c(c3)OCCO4)CC2c2cccc(NC(=O)CCCNS(=O)(=O)c3ccc(F)cc3)c2)cc1", "note": "(centres undefined)", "growth": "56.2% (inactive)"}, {"compound": "COc1cc(/C=N/NC(=O)c2ccc3nc(-c4ccc(Cl)cc4)[nH]c3c2)cc(OC)c1OC", "growth": "-33.9% (active)"}, {"compound": "O=C(N=Nc1c(O)[nH]c2ccc(Br)cc12)c1ccc2nc(-c3ccccc3)[nH]c2c1", "growth": "-53.3% (active)"}, {"compound": "COc1ccccc1[C@H]1C(C(=O)c2ccc(Cl)cc2)C2(N[C@@H]1c1ccccc1)C(=O)Nc1ccc(Cl)cc12", "note": "(some centres undefined)", "growth": "26.3% (inactive)"}, {"compound": "O=c1cc(-c2ccccc2)oc2cc(OCCCNCc3ccccc3)cc(O)c12", "growth": "25.2% (inactive)"}, {"compound": "O=C1Nc2cc(-c3ccc(NC(=O)c4cccs4)cc3)ccc2/C1=C/c1ccc[nH]1", "growth": "73.5% (inactive)"}, {"compound": "O=C(c1ccc(O)cc1)C1[C@H](c2ccc(Br)cc2)[C@@H](c2ccccc2)NC12C(=O)Nc1ccccc12", "note": "(some centres undefined)", "growth": "35.5% (inactive)"}, {"compound": "C=C1CCC2C3(C)COC(c4ccccc4F)OC3CCC2(C)C1C/C=C1/C(=O)OCC1O", "note": "(centres undefined)", "growth": "58% (inactive)"}, {"compound": "C=C1CCC2C3(C)COC(c4c(F)cccc4F)OC3CCC2(C)C1C/C=C1/C(=O)OCC1O", "note": "(centres undefined)", "growth": "65.2% (inactive)"}, {"compound": "COc1cccc(/C=C2\\N=C(C)N(CCc3ccc(S(N)(=O)=O)cc3)C2=O)c1", "growth": "101% (inactive)"}, {"compound": "C=C1CCC2C3(C)COC(c4cccc(F)c4)OC3CCC2(C)C1CC(O)C1=CCOC1=O", "note": "(centres undefined)", "growth": "106% (inactive)"}, {"compound": "Cn1cc(-c2cc(N)n3nc(-c4c[nH]c5ccc(Br)cc45)cc3n2)c2cccnc21", "growth": "-45.7% (active)"}, {"compound": "C=C1CCC2C3(C)COC(c4c(F)cccc4F)OC3CCC2(C)C1CC(O)C1=CCOC1=O", "note": "(centres undefined)", "growth": "98.5% (inactive)"}, {"compound": "Brc1ccc(/C=C/c2n(Cc3ccc4ccccc4c3)c3ccccc3[n+]2Cc2ccc3ccccc3c2)cc1", "growth": "-38.3% (active)"}, {"compound": "O=C(Nc1ccc(I)cc1)Nc1nc2ccc([N+](=O)[O-])cc2s1", "growth": "-83.7% (active)"}, {"compound": "O=C(N/N=C/c1ccc(B(O)O)o1)c1[nH]c2ccc(Br)cc2c1-c1ccccc1", "growth": "51.1% (inactive)"}, {"compound": "CONC[C@]1(C)C=C2C(=O)[C@](C)(O)C3(CC3)C(C)=C2[C@H]1O", "growth": "-4.06% (active)"}, {"compound": "O=C(Nc1cccc(-c2cn(-c3ccc4oc(=O)ccc4c3)nn2)c1)Nc1cc(C(F)(F)F)cc(C(F)(F)F)c1", "growth": "62.2% (inactive)"}, {"compound": "CCCCCCCCCCCCCCCCCCCC(=O)NCCc1c[nH]c2ccc(OC(=O)CCCC(=O)OCCOOCCOOCCOOCCOOCCOOCCOOCCOOCCOOCCOOCCOOCCOOCCOC)cc12", "growth": "16.7% (inactive)"}, {"compound": "COc1ccc(/C(C)=N/N=C2C(=O)N(C)c3ccc(Br)cc32)cc1S(N)(=O)=O", "growth": "33.4% (inactive)"}, {"compound": "N#Cc1c(NC(=O)c2ccc(C(F)(F)F)cc2C(F)(F)F)sc2c1CCC(=O)C2", "growth": "27.1% (inactive)"}, {"compound": "CNCc1cccc2c1OCCCCCC[C@@](C)(O)CC1(CC1)S(=O)(=O)c1ccc(cc1)-c1cnc(N)c(n1)C(=O)N2", "growth": "-64.2% (active)"}, {"compound": "COc1cc(OC(F)(F)F)ccc1C(=O)Nc1sc2c(c1C#N)CCC(=O)C2", "growth": "96.6% (inactive)"}, {"compound": "Nc1n[nH]c2cccc(C#Cc3cccc(NC(=O)Nc4cc(C(F)(F)F)cc(C(F)(F)F)c4)c3)c12", "growth": "-2.88% (active)"}, {"compound": "N#Cc1c(-c2ccc(F)cc2)nc(SCc2ccc([N+](=O)[O-])cc2)nc1N1CCOCC1", "growth": "49.3% (inactive)"}, {"compound": "CC1=N/C(=C\\c2ccc(N(C)C)cc2)C(=O)N1CCc1ccc(S(N)(=O)=O)cc1", "growth": "102% (inactive)"}, {"compound": "CN(CCF)c1ccc(/C=C/C(=O)c2ccc(N)cc2O)cc1", "growth": "93.7% (inactive)"}, {"compound": "O=C(c1ccc(Cl)cc1)C1[C@H](c2ccccc2Br)[C@@H](c2ccccc2)NC12C(=O)Nc1ccccc12", "note": "(some centres undefined)", "growth": "27.9% (inactive)"}]}]}
